The record followed here is ChEMBL document CHEMBL4513216, “Probing the Open Global Health Chemical Diversity Library for Multistage-Active Starting Points for Next-Generation Antimalarials” (ACS Infect Dis, 2020).

SMILES strings stand for the structures. The whole screen tested about 69,000 compounds, of which about 8,600 (12%) showed an effect of 50% or more. For the sample, strong results were picked, then their nearest neighbours and some compounds at random.

The test relates to Plasmodium berghei. In words: Screen against P. berghei liver stage (PbLuc), transformed with Luciferase, at 10uM. The format is functional, HepG2. The settings on record: tested at 10 uM.
Consider `O=C(NC[C@H]1CCCC[C@H]1O)c1cccc2[nH]c(-c3ccco3)nc12`, for which the INHIBITION is 23.3%.

As to `O=C(O)c1ccnc(SCC(=O)c2ccccc2)c1`, the INHIBITION is listed as 9.55%.

With `CCc1nsc(N2CCCN(C(=O)c3ccc(OC)cc3)CC2)n1`, the INHIBITION is listed as 33.5%.

Take `CC(C)c1nsc(N2CCOCC2)n1`: the INHIBITION is given as 7.3%.

Regarding `COc1ccc2[nH]cc(C(=O)N3C[C@@H](O)[C@H](NS(C)(=O)=O)C3)c2c1`, the INHIBITION was found to be 14.6%.

As to `NC(=O)COc1cccc(C(=O)NCc2ccc(Cl)s2)c1`, the INHIBITION is 3.03%.

Turning to `CN1C(=O)CO[C@H](c2ccc(NC(=O)c3cccc(F)c3)cc2)[C@H]1CO`, the INHIBITION was 38.1%.

For `CC(NC(=O)N1CCC(CC(N)=O)CC1)c1csc2ccccc12` (stereo not given), the INHIBITION came out at 27.7%.

Turning to `O=S(=O)(NCc1ccccc1)Nc1ccc(-n2cncn2)cc1`, the INHIBITION was found to be 35%.

`COCCNc1ccccc1CNC(=O)NCc1ccc(C)s1`: the INHIBITION was determined as 64.1%.

Turning to `CCn1cc(NC(=O)C2CCN(Cc3noc(C4CC4)n3)CC2)cn1`, the INHIBITION was 18.2%.

In the case of `Cc1nn(C)c2nc(N(C)CC3CCN(CC(C)C)C3)sc12` (stereo not given), the INHIBITION is on record as 74.3%.

Consider `O=C(N1CCOCC1)N1C2CCC(O)(CC2)C1CN1CCOCC1` (stereo not given), for which the INHIBITION is on record as 44.2%.

`Cc1cnn(CC2CCCN2C(=O)c2cccnc2-n2cncn2)c1` (stereo not given): the INHIBITION worked out at 31.9%.

Consider `CCCc1noc(C(C)N2CCN(c3ccc(C#N)cn3)CC2)n1` (stereo not given), for which the INHIBITION is listed as 5.23%.

In the case of `COc1cccc(Cl)c1C(C(=O)O)N(C)Cc1nnc(C)o1` (stereo not given), the INHIBITION came out at 52.2%.

For `CC(C(=O)Nc1ccon1)n1ccc(C(F)(F)F)n1` (stereo not given), the INHIBITION is given as 15.1%.

With `CC(=O)NCCNC(=O)c1cnc(-c2ccc(C)cc2C)s1`, the INHIBITION is given as -74.9%.

Regarding `CC(C)n1ccnc1C1CCN(Cc2ccc(C(F)(F)F)c(F)c2)CC1`, the INHIBITION stood at 42.5%.

For the molecule `CCSc1nnc(CCNC(=O)OC(C)(C)C)o1`, the INHIBITION is -17.3%.

In the case of `Cc1cc(N(C)CCCn2cccn2)nc(N)n1`, the INHIBITION was 75.2%.

Regarding `COc1ccc(NC(=O)N(CC2CCOC2)C2CC2)cn1` (stereo not given), the INHIBITION is listed as 12.85%.

Take `O=C1CCc2cc(C(=O)NCc3ccc(Cl)s3)ccc2N1`: the INHIBITION came to -28.6%.

Turning to `CC(CN1CCOC1=O)NC(=O)c1ccccc1Oc1ccccc1` (stereo not given), the INHIBITION came out at 18.4%.

Consider `Cc1ccccc1CNC(=O)c1ccccc1-n1cc(CN)cn1`, for which the INHIBITION is 20.8%.

Consider `COc1ccccc1OCCCN1C(=O)CCNC1=O`, for which the INHIBITION came out at -88.2%.

As to `O=C(NCc1ccc(-n2cncn2)nc1)c1cc(Cl)c2c(c1)OCCO2`, the INHIBITION is 9.54%.

On to `COCCN1CCCC(Cc2cnc(-c3c(C)nn(C)c3C)cn2)C1` (stereo not given), for which the INHIBITION was found to be -29.9%.

As for `CC(C)CNc1nnc(SC(C(=O)NCc2cccnc2)C(C)C)s1` (stereo not given), the INHIBITION came to -11.3%.

With `c1csc(CCNC2CCc3ncnn3C2)c1` (stereo not given), the INHIBITION is recorded as 68.8%.

For the molecule `O=C(O)c1cccnc1CN(Cc1ccsc1)C1CC1`, the INHIBITION was 87.5%.

As for `COc1cc(C(C)=O)ccc1OCC(=O)N(Cc1ccsc1)C1CC1`, the INHIBITION was -16%.

On to `COc1c(CNC2CCc3ccccc32)c(C)nn1C` (stereo not given), for which the INHIBITION is listed as -63.3%.

Take `COc1ccc(-c2ccccc2CCN)c(OC)c1`: the INHIBITION was -2.9%.

`Cc1ncnc2c1CCN(Cc1cccs1)CC2`: the INHIBITION turned out to be -33%.

In the case of `Cc1nn(CC(C)C)c(C)c1CC(=O)N1CCCC(NS(C)(=O)=O)C1` (stereo not given), the INHIBITION was 17.1%.

On to `CC(C)(C)CCCC(=O)Nc1ccnn1C1CCS(=O)(=O)C1` (stereo not given), for which the INHIBITION turned out to be 46.6%.

As for `CCCS(=O)(=O)N1CCn2cc(CNc3ccccn3)nc2C1`, the INHIBITION is 23.3%.

With `O=C(c1cc[nH]n1)N1CCCC(c2cccc(-n3ccnc3)n2)C1` (stereo not given), the INHIBITION is recorded as 14.4%.

For the molecule `Cc1nn(CCO)c(C)c1CN1CCN(C2CCCCC2)C(=O)C1`, the INHIBITION was 16.9%.

Consider `Cc1nc(CN2CC[C@H]3[C@@H]2CCC(=O)N3c2cnn(C)c2)cs1`, for which the INHIBITION is reported as -20.1%.

For the molecule `Cc1cc(C)c(CNC(=O)N(C)Cc2ccc3c(c2)OCO3)c(=O)[nH]1`, the INHIBITION is on record as 51.1%.

On to `O=C(C1CCC1)N1C2CCC(O)(CC2)C1CN1CCOCC1` (stereo not given), for which the INHIBITION is recorded as 16.2%.

Turning to `CC(=O)NCc1noc2c1CN(Cc1ccsc1)CC2`, the INHIBITION came to 64.5%.

In the case of `Cc1cccc(C)c1NC(=O)c1cccc(N(C)S(C)(=O)=O)c1C`, the INHIBITION was determined as 16.1%.

For the molecule `Cc1ccsc1CN1CC[C@H]2O[C@H](C(=O)N3CCCO3)CC[C@H]21`, the INHIBITION was determined as -18.4%.

With `Cc1nc(C(=O)N2CCCC2c2noc(C3CC3)n2)c[nH]1` (stereo not given), the INHIBITION is reported as 31.8%.

Consider `CCn1nc(C)c2nnn(CC(=O)Nc3cccc(F)c3)c(=O)c21`, for which the INHIBITION amounted to 15.9%.

Consider `CC(O)CN1CCN(C(=O)c2ccc(N3CCCC3)nn2)CC1` (stereo not given), for which the INHIBITION is given as -43.5%.

Take `C[C@@H]1CN(C(=O)NC2CC2)C[C@]12CCN(c1ccsc1)C2=O`: the INHIBITION is 17.1%.

Consider `CCN1CC(CN(C)Cc2nc(-c3ccc(F)cc3)oc2C)CC1=O` (stereo not given), for which the INHIBITION came out at 34.2%.

Regarding `CC(C)c1nc(CN2CCN(C(=O)CN3CCOCC3)CC2)no1`, the INHIBITION is reported as 13.3%.

Consider `Cc1cc(C)n(-c2cncc(NCCNC(=O)C(C)(C)C)n2)n1`, for which the INHIBITION stood at 34.9%.

For `CCCc1cnc(C)nc1N1CCC(Cn2cc(C(C)O)nn2)CC1` (stereo not given), the INHIBITION was determined as 17.5%.

As to `O=C(C1=CCCC1)N1C[C@H]2CCC[C@@]2(COCc2ccncc2)C1`, the INHIBITION is on record as 47.9%.

`Cc1cc(=O)n2nc(Oc3ccc(F)c(F)c3)sc2n1`: the INHIBITION is reported as 42.5%.

Take `CCCc1cc(C(=O)N2C[C@H](O)[C@@H](N3CCCC3)C2)ccn1`: the INHIBITION is 55.2%.

As to `Cc1ccc(C2CN(C(=O)c3c(C)cc(C)[nH]c3=O)CCO2)c(C)c1` (stereo not given), the INHIBITION worked out at 55%.

With `CC(C)CC(=O)N1CCc2nc(N3CCOCC3)nc(NC(C)C)c2C1`, the INHIBITION was found to be 52.9%.

Regarding `Cc1nc(NCc2nonc2C)cc(C(C)Cn2nc(C)c(C)c2C)n1` (stereo not given), the INHIBITION is given as 43.8%.

For `CS(=O)(=O)N[C@@H]1CN(C(=O)c2ccccn2)[C@@H]2CCCO[C@@H]21`, the INHIBITION came to 37.5%.

On to `CCS(=O)(=O)N1CCc2c(COCc3ccncc3)cncc2C1`, for which the INHIBITION is 66.6%.

As to `Cc1cnn(CC2CCCCN2c2ncnc3ccccc23)c1` (stereo not given), the INHIBITION is -34.6%.

Consider `COC(=O)Nc1ccc(CNc2cncc(-n3cccn3)n2)cc1`, for which the INHIBITION is recorded as 3.73%.

Consider `CC(C)(C)C(=O)N1CCC(COCc2ccccc2)C1` (stereo not given), for which the INHIBITION was 11.9%.

As for `CC(C)NC(=O)[C@H]1C[C@H]2OCC[C@H]2N(Cc2ccc3ccccc3n2)C1`, the INHIBITION was determined as 61.4%.

Turning to `CN(c1nccc(-c2cnc3sc(Cl)cn3c2=O)n1)C1CCCCC1`, the INHIBITION is on record as 38.2%.

With `O=C(NCCn1ccnc1)N1CCCC1c1ccncc1` (stereo not given), the INHIBITION turned out to be 31.9%.

On to `CCN(C(=O)c1nc2c(s1)CCCN2C)C(C)C`, for which the INHIBITION is listed as 23.6%.

As for `CCNc1cc2c(nn1)CCN(C(=O)c1cccc3c1OCCO3)C2`, the INHIBITION is listed as 3.81%.
